Compounds with a hit are over-represented: about 5% of the library has one in this group of screens.
UCHL1 inh: inhibitors of human UCHL1 deubiquitinase; inhibition, % at 20 µM; Ubiquitin carboxyl-terminal hydrolase isozyme L1 (Homo sapiens), P09936; purified UCHL1, Ub-rhodamine cleavage fluorescence; 47,000 tested, 0.2% active
Target sequence (P09936 whole entry, looked up): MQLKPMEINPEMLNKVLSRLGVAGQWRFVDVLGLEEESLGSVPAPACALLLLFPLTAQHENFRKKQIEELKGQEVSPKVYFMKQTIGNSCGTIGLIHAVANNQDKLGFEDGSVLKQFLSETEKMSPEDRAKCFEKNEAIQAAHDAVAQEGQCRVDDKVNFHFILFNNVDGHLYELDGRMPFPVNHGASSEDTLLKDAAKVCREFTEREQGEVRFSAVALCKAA
USP10 inh: inhibitors of human USP10 deubiquitinase; inhibition, % at 20 µM; Ubiquitin carboxyl-terminal hydrolase 10 (Homo sapiens), Q14694; 47,000 tested, 1.1% active; purified USP10, Ub-rhodamine fluorescence, 60 min; AID 1645856, 2021
USP7 block: inhibitors of human USP7 deubiquitinase. Ubiquitin carboxyl-terminal hydrolase 7 (Homo sapiens), Q93009. purified USP7, Ub-rhodamine cleavage fluorescence. inhibition, % at 20 µM. 47,000 tested, 0.3% active
USP8 inh: inhibitors of human USP8 deubiquitinase. inhibition, % at 20 µM. 47,000 tested, 4.2% active. AID 1645853, 2021. purified USP8, Ub-rhodamine cleavage fluorescence, 30 min
Hits are given with their value; - = inactive. Rule as the data show it: active = inhibition above about 30%; inactive = the rest.

SMILES | UCHL1 inh | USP10 inh | USP7 block | USP8 inh
Cc1c(F)cccc1NC(=O)C1CCCN(c2nnc3ccccn23)C1 (stereo unspecified) | - | - | - | -
O=C(Nc1ccc2[nH]c(=O)[nH]c2c1)c1cc2ccccc2o1 | - | - | - | 42
Cc1ccc(NC(=O)CCNc2c(N3CCCC3)c(=O)c2=O)c(C)c1 | - | - | - | -
CCOC(=O)C(C)Sc1ncnc2c1sc1nc(N3CCCC3)c3c(c12)CC(C)(C)OC3 (stereo unspecified) | - | - | - | 46
Cc1ccc(Cn2c(=O)n(CCC(=O)NCCc3ccccc3)c(=O)c3ccccc32)cc1 | - | - | - | 34
Cc1ccc(/C=C/C(=O)Nc2ccc3nc(N4CCN(c5ncccn5)CC4)cc(C)c3c2)cc1 | - | - | - | -
CCOC(=O)Cn1c(-c2ccc(Cl)cc2)ccc(C#N)c1=O | - | - | - | 31
O=C1CCCC[C@@H]2[C@H](CCN2Cc2ccc3ncccc3c2)N1Cc1ccccc1F | - | - | - | 47
Cc1ccc(Nc2nc(O)c(CC(=O)Nc3ccc(C)cc3C)s2)cc1 | - | 38 | - | 46
O=S(=O)(C1CC1)N1CCC2(CCN(c3ncccn3)CC2)C1 | - | - | - | -
COc1ccc(N2C(=O)[C@@H]3[C@H]4c5ccccc5C=CN4C(C(=O)Nc4ccc5c(c4)OCO5)[C@@H]3C2=O)cc1 (stereo partly specified) | - | - | - | 87
Cc1nn(-c2nc3ccccc3[nH]2)c2c1C(c1cccc(F)c1)CC(=O)N2 (stereo unspecified) | - | - | - | -
COc1ccc(CCC(=O)Nc2cc(F)c3nc(N4CCOCC4)ccc3c2)cc1 | - | - | - | 47
Cc1cnc(-c2cc(CC3CCN(Cc4cccnc4)C3)ncn2)[nH]1 (stereo unspecified) | - | - | - | -
Cc1cc(N2CCN(c3ncccn3)CC2)nc2ccc(NC(=O)Cn3nc([N+](=O)[O-])c(Br)c3C)cc12 | - | 33 | - | -
O=C(c1ccco1)C1C2C(=O)N(c3ccc(Br)cc3)C(=O)C2C2c3ccccc3C=CN12 (stereo unspecified) | - | - | - | 46
CC(=O)N1c2ccccc2O[C@@H]2C[C@@H](NC(=O)c3ccccc3F)[C@@H](O)[C@@H]21 | - | - | - | -
Cc1cc(C)n2nc(CNS(=O)(=O)c3cccc(C#N)c3)nc2n1 | - | - | - | -
COc1ccc(-c2cc(-c3ccc(F)cc3)[nH]c(=O)c2C#N)cc1 | - | 40 | - | 58
CS(=O)(=O)Nc1ccc2c(c1)nc1n2CCN(C2CCCC2)C1 | - | - | - | -
CCC(C(=O)N1CCc2cc(OC)c(OC)cc2C1COc1ccccc1OC)c1ccccc1 (stereo unspecified) | - | - | - | 59
O=C(NCCc1ccc(Cl)cc1)c1cccc(-n2cnc3cccnc32)c1 | - | - | - | -
Cc1ccc2[nH]c3c(=O)n(Cc4ccc(N(C)C)cc4)cnc3c2c1 | - | - | - | 88
COC(=O)c1cc2c(cc1NC(=O)NCc1noc3ccccc13)OCO2 | - | - | - | -
CC(=O)Nc1nc2c(C)cc(NS(=O)(=O)c3ccccc3F)cc2s1 | - | - | - | -
SMILES | UCHL1 inh | USP10 inh | USP7 block | USP8 inh
Cc1cccc(NS(=O)(=O)c2c[nH]c3ncccc23)c1 | - | - | - | -
CCN(CC)CCn1c(NC(=O)c2ccc(S(=O)(=O)N3CCOCC3)cc2)nc2ccccc21 | - | - | - | 70
c1ccc2c(c1)ccc1nnc(-c3ccc4c(c3)OCO4)n12 | - | - | - | -
O=C(O)c1ccccc1C(=O)Nc1ccc(SC(C(=O)Nc2cccc(Cl)c2)c2ccccc2)cc1 (stereo unspecified) | - | 52 | - | -
COc1ccc(Cl)cc1Nc1nc(CN2CCOCC2)nc2sc3c(c12)CCC3 | - | - | - | -
O=C(/C=C1\NCCc2cc3c(cc21)OCCCO3)c1ccc(OC(F)(F)F)cc1 | - | - | - | 52.6
COc1cccc(-c2cc(C(=O)Nc3cc(C)n(Cc4ccc(Cl)cc4)n3)no2)c1 | - | - | - | 38
Cc1cccc(N2C(=O)/C(=C\c3ccc(N4CCOCC4)s3)c3ccccc3C2=O)c1 | - | - | - | 41
COc1ccc(OC)c(-c2csc(N(CCCN3CCOCC3)C(=O)c3ccco3)n2)c1 | - | - | - | -
COc1ccc(C(=O)N2CCN(c3cc(OC(C)C)nc(C)n3)CC2)cc1OC | - | - | - | -
CCc1ccc(S(=O)(=O)c2cnc3ccccc3c2N2CCC(C(N)=O)CC2)cc1 | - | - | - | -
Cc1ccc(-n2nnc(-c3noc(-c4ccccn4)n3)c2C)cc1 | - | - | - | -
COc1ccc(-c2cn3c(-c4ccccc4)c(-c4ccccc4)nc3n2-c2ccccc2)cc1 | - | - | - | 80
Cn1c(=O)c2nc(-c3ccc(Cl)cc3)nnc2n(C)c1=O | 32 | 40 | - | 99
COc1ccc(-c2csc3ncnc(NCCCN4CCOCC4)c23)cc1 | - | - | - | -
CC1=C[C@H]2N(c3ccc(C)cc31)[C@H](C(=O)c1cccs1)[C@@H](C(=O)c1ccc(F)cc1)[C@]21C(=O)Nc2ccccc21 | - | - | - | 78
CCCC(=O)N1CCC2(CC1)Nc1ccccc1NC2=O | - | - | - | 87
CCOC(=O)c1ccc(NC(=O)Cn2c(=O)n(CC(=O)NCc3ccco3)c(=O)c3ccccc32)cc1 | - | 35 | - | -
Cc1nc2cc(-c3noc(-c4nn(C)c5ccccc45)n3)ccc2o1 | - | - | - | -
COc1ccccc1C1CC(c2ccc(C)cc2)N(C(=O)C2CC2)c2ncnn21 (stereo unspecified) | - | - | - | -
COc1ccc(Cl)cc1NC(=O)C(=O)c1cn(CC(=O)N2CCCCC2)c2ccccc12 | - | - | - | -
Cc1cccc(NC(=O)CCc2nnc3c(=O)n(-c4ccc(C)c(C)c4)ccn23)c1 | - | - | - | 36
O=c1[nH]c2c(cnn2Cc2ccccc2)c(O)c1-c1nc(-c2ccc(F)cc2)no1 | - | - | - | -
CNC(=O)c1cc2nc(N(C)C)n(-c3ccccc3)c2s1 | - | - | - | 77
Cc1cc(OCC(=O)Nc2ccc3c(c2)NC(=O)CO3)ccc1Cl | - | 45 | - | 53
SMILES | UCHL1 inh | USP10 inh | USP7 block | USP8 inh
COC(=O)C1Cc2ccccc2CN1Cc1c(O)ccc2ccccc12 (stereo unspecified) | - | - | - | -
Cn1nccc1C(=O)N1CCCCC1c1ncc(Cc2ccc(Cl)cc2)o1 (stereo unspecified) | - | - | - | -
O=C(Cc1ccccc1)NCC(=O)N1CCC2(CC1)NCCc1[nH]cnc12 | - | - | - | -
COc1ccc2c(CCN=C(NC(C)=O)Nc3nc(C)cc(C)n3)c[nH]c2c1 | - | - | 34 | -
Cc1nn(-c2nc3ccccc3[nH]2)c2c1C(c1cccs1)CC(=O)N2 (stereo unspecified) | - | - | - | 38
CCOc1ccc(NC(=O)Cn2c(=O)n(CCC(=O)NCc3ccco3)c(=O)c3ccccc32)cc1 | - | 44.6 | - | 45.0
Cc1ccc(CC(=O)NCCC(c2ccccc2)c2ccccc2)cc1C | - | - | - | -
Cc1ccc(C(=O)Nc2ccc(Cl)cn2)c(C)c1 | - | - | - | -
Cc1noc(C)c1-c1ccc(S(=O)(=O)Nc2ccc(C#N)cc2)cc1 | - | - | - | 31.4
O=C(Nc1sc2c(c1-c1nc3ccccc3[nH]1)CCCC2)c1ccncc1 | - | - | - | 31

Screens as filed in PubChem BioAssay.
